Results filed as inconclusive are left out. Where a call stands in place of a potency, no number is given. Active and inactive are the calls of the source. Unless noted, the call rests on the fitted dose curve; in most records, active means well fitted curve in the direction sought with a large enough effect; inconclusive means small, poorly fitted or top-dose-only effect, or another doubt; inactive means no such curve, though single readings can be large; an effect the other way counts as inactive or inconclusive.
Target: Alpha-galactosidase (Coffea arabica) (UniProt Q42656)
Sequence (Q42656 whole entry, looked up): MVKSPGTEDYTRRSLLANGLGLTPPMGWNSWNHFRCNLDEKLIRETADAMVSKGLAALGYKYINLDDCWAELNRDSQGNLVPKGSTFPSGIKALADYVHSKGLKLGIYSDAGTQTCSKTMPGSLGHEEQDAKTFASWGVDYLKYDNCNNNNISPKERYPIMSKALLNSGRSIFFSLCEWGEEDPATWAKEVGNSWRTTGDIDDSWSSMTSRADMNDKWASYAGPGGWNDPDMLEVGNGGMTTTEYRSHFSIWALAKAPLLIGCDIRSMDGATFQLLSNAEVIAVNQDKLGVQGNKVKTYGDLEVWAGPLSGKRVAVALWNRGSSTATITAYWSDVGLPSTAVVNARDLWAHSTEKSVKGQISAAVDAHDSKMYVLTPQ
Test: Counterscreen for Glucocerebrosidase Inhibitors: qHTS Assay for Coffee Bean alpha-Galactosidase at pH 4.5 (AID 957)
Settings: purified coffee bean alpha-galactosidase, fluorogenic substrate; series mostly up to 76.9 µM
Procedure, shortened: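 Fluorogenic qHTS at pH 4.5 (citrate buffer with Tween-20): 2 nM enzyme, 80 uM 4-MU-alpha-galactoside substrate, compound titrated 0.7 nM to 77 uM, 20 min room temperature. Glycine/NaOH stop; 4-MU read Ex 365/Em 440; Hill-equation AC50 against no-enzyme and enzyme controls.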

**Q.** With `N=C(N)c1ccc(OCCCCCOc2ccc(C(=N)N)cc2)cc1` (tested in a mixture with another compound) as the molecule, how does the outcome read?
**A.** Its outcome is “inactive”.

**Q.** With `O=c1cc(-c2ccccc2)[nH]c2nc(Cl)ccc12` as the molecule, how does the outcome read?
**A.** The outcome was “inactive”.

**Q.** For `O=Nc1c(-c2c(O)[nH]c3ccccc23)[nH]c2ccccc12`, which outcome is on record?
**A.** Its outcome is “inactive”.

**Q.** For `COc1ccc(NC(=O)c2ccc(-c3ccc(-c4noc(C)n4)cc3C)cc2)cc1N1CCN(C)CC1`, which outcome is on record?
**A.** The outcome was “inactive”.

**Q.** For `CN(C)c1cc2c(Nc3ccc4c(cnn4Cc4ccccc4)c3)ncnc2cn1`, which outcome is on record?
**A.** Its outcome is “inactive”.

Target: Alpha-galactosidase (Coffea arabica) (UniProt Q42656)
Test: Counterscreen for Glucocerebrosidase Inhibitors: qHTS Assay for Coffee Bean alpha-Galactosidase at pH 5.9 (AID 998)
Settings: coffee bean alpha-galactosidase enzyme assay; series mostly up to 76.9 µM
Procedure, shortened: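 Fluorogenic 4-MU substrate hydrolysis, 80 uM substrate and 2 nM coffee bean alpha-galactosidase, pH 5.9 citrate buffer, 20 min at room temperature, then NaOH/glycine stop. Titration 0.7 nM–77 uM, normalized to no-enzyme and enzyme controls, AC50 via Hill equation.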

**Q.** With `N=C(N)c1ccc(OCCCCCOc2ccc(C(=N)N)cc2)cc1` (tested in a mixture with another compound) as the molecule, how does the outcome read?
**A.** The outcome was “inactive”.

**Q.** With `O=c1cc(-c2ccccc2)[nH]c2nc(Cl)ccc12` as the molecule, how does the outcome read?
**A.** Its outcome is “inactive”.

**Q.** For `O=Nc1c(-c2c(O)[nH]c3ccccc23)[nH]c2ccccc12`, which outcome is on record?
**A.** Its outcome is “inactive”.

**Q.** With `COc1ccc(NC(=O)c2ccc(-c3ccc(-c4noc(C)n4)cc3C)cc2)cc1N1CCN(C)CC1` as the molecule, how does the outcome read?
**A.** The outcome was “inactive”.

**Q.** Which outcome does the source give for `CN(C)c1cc2c(Nc3ccc4c(cnn4Cc4ccccc4)c3)ncnc2cn1` here?
**A.** The outcome was “inactive”.

Tested on: not listed separately
Test: Validation screen for inhibitors of Lassa infection (AID 463096; calls by dose curve; further: potency means the concentration at half of the fitted maximal effect)
Settings: Lassa virus infection, cell-based; series mostly up to 46.1 µM

**Q.** Which Potency does the source give for `N=C(N)c1ccc(OCCCCCOc2ccc(C(=N)N)cc2)cc1` (tested in a mixture with another compound) here?
**A.** Its Potency is “inactive”.

**Q.** For `O=c1cc(-c2ccccc2)[nH]c2nc(Cl)ccc12`, which Potency is on record?
**A.** The Potency was “inactive”.

**Q.** For `CC1CNCCN1S(=O)(=O)c1cccc2cnccc12` (stereo unspecified), which Potency is on record?
**A.** Its Potency is “inactive”.

**Q.** For `COc1ccc(NC(=O)c2ccc(-c3ccc(-c4noc(C)n4)cc3C)cc2)cc1N1CCN(C)CC1`, which Potency is on record?
**A.** Its Potency is 7.94 µM (active).

**Q.** Which Potency does the source give for `CCC1(O)CC2CN(CCc3c([nH]c4ccccc34)[C@@](C(=O)OC)(c3cc4c(cc3OC)N(C=O)C3[C@]45CCN4CC=C[C@@](CC)([C@@H](OC(C)=O)[C@]3(O)C(=O)OC)[C@H]45)C2)C1` (stereo partly specified) here?
**A.** The Potency was 20 µM (active).

**Q.** For `CCCCC[C@H](CC(=O)NO)C(=O)N[C@H](C(=O)N1CCC[C@H]1CO)C(C)C`, which Potency is on record?
**A.** Its Potency is “inactive”.

**Q.** For `CN1CCCC1CCOC(C)(c1ccccc1)c1ccc(Cl)cc1` (stereo unspecified), which Potency is on record?
**A.** The Potency was 10 µM (active).

Tested on: not listed separately
Test: Inducers of the Endoplasmic Reticulum Stress Response (ERSR) in human glioma: Validation (AID 504836)
Settings: human glioma cells, ER stress response reporter; series mostly up to 38.3 µM
Procedure, shortened: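 ERSR induction read as luciferase luminescence (Bright-Glo, 10 min at room temperature) in stably transfected human U87-MG glioma cells exposed to compounds for 16 h, using GRP78 as sensor.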

**Q.** For `N=C(N)c1ccc(OCCCCCOc2ccc(C(=N)N)cc2)cc1` (tested in a mixture with another compound), which outcome is on record?
**A.** The outcome was “inactive”.

**Q.** For `O=c1cc(-c2ccccc2)[nH]c2nc(Cl)ccc12`, which outcome is on record?
**A.** The outcome was “inactive”.

**Q.** For `CNCCc1cnc(CCC(c2ccccc2)c2ccccc2)[nH]1`, which outcome is on record?
**A.** Its outcome is “inactive”.

**Q.** With `CCOC(=O)N1CCN(/[N+]([O-])=N/Oc2ccc([N+](=O)[O-])cc2[N+](=O)[O-])CC1` as the molecule, how does the outcome read?
**A.** Its outcome is “inactive”.

**Q.** For `CC1CNCCN1S(=O)(=O)c1cccc2cnccc12` (stereo unspecified), which outcome is on record?
**A.** The outcome was “inactive”.

**Q.** Which outcome does the source give for `COc1ccc(NC(=O)c2ccc(-c3ccc(-c4noc(C)n4)cc3C)cc2)cc1N1CCN(C)CC1` here?
**A.** Its outcome is “inactive”.

**Q.** For `CC(C)ON([C@@H](C(=O)NO)C(C)C)S(=O)(=O)c1ccc(-c2ccccc2)cc1`, which outcome is on record?
**A.** The outcome was “inactive”.

**Q.** Which outcome does the source give for `COc1ccc(-c2cc3ncc(C)n3c(Nc3ncccc3C(N)=O)n2)cc1OC` here?
**A.** Its outcome is “inactive”.

**Q.** For `Oc1ccc2ccccc2c1SSc1c(O)ccc2ccccc12`, which outcome is on record?
**A.** Its outcome is “inactive”.

**Q.** With `CCC1(O)CC2CN(CCc3c([nH]c4ccccc34)[C@@](C(=O)OC)(c3cc4c(cc3OC)N(C=O)C3[C@]45CCN4CC=C[C@@](CC)([C@@H](OC(C)=O)[C@]3(O)C(=O)OC)[C@H]45)C2)C1` (stereo partly specified) as the molecule, how does the outcome read?
**A.** The outcome was “inactive”.

**Q.** For `O[Si](CCCN1CCCCC1)(c1ccc(F)cc1)C1CCCCC1` (stereo unspecified), which outcome is on record?
**A.** Its outcome is “inactive”.

**Q.** For `CN(C)c1cc2c(Nc3ccc4c(cnn4Cc4ccccc4)c3)ncnc2cn1`, which outcome is on record?
**A.** Its outcome is “inactive”.

**Q.** For `CCCCC[C@H](CC(=O)NO)C(=O)N[C@H](C(=O)N1CCC[C@H]1CO)C(C)C`, which outcome is on record?
**A.** The outcome was “inactive”.

**Q.** With `CCOC(=O)C1=C(C)NC(C)=C(C(=O)OCC)C1c1c(F)c(F)c(F)c(F)c1F` as the molecule, how does the outcome read?
**A.** Its outcome is “inactive”.

Reference: PubChem BioAssay (NCATS)
